# CaV13 ICDI inh – Disruptors of the CACNA1D IQ motif to Ca2+-dependent inactivation inhibitor domain association, primary screening, Förster resonance energy transfer in intact living … | inhibition, % at 12.3 µM | HEK cells, CFP/YFP FRET ICDI-IQ, plate reader, 10 min; percent FRET-ratio fall versus neutral wells | 0.098% of 340,000 active;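 active means mean replicate inhibition of at least 30% and at least 1% of replicates passing that level; inconclusive means only one of the two criteria is met; inactive means neither criterion is met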;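 further: 0% = median of the neutral control wells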
# DENV2 CPE rescue – inhibitors of DENV2 cytopathic effect. 1.7% of 350,000 active. CPE inhibition, % at 9.99 µM. DENV2-infected cells, cytopathic effect rescue, plate reader; in the data active means CPE inhibition above about 20%, passing the limit was not always enough; inconclusive means no clear call, values can overlap the other calls; tested in BHK-21 cells;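 further: 0% = median of neutral control wells and 100% = median of positive control wells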
# PGC1a acetyl inh – PGC1a acetylation modulation, inhibitor mode; U2OS PGC1a acetylation, AlphaScreen anti-acetyl-lysine; with virally co-expressed GCN5 acetyltransferase; inhibition, % at 15.6 µM; 0.17% of 350,000 active;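 active means every replicate shows inhibition of at least 40%; inconclusive means mean inhibition at least 40% but some replicate below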;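 further: 0% = neutral control wells and 100% = positive control wells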
# rRNA inh HTS – inhibitors of bacterial rRNA selective over humanized ribosomes | E. coli WT GFP vs humanized-ribosome RFP mutants, fluorescence, 24 h; stronger effect = lower value; DMSO median 0, no signal -100 | GFP signal change (wild-type ribosome), % (no concentration beside the values) | 1.6% of 350,000 active;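 active means significant combined selectivity score with lowered wild-type GFP, culture density cut under 30%, mutant RFP and density less affected; inactive means any of these conditions unmet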
# ERAP1 HTS inh – ERAP1 (human) enzyme inhibition. Q9NZ08. recombinant ERAP1, Leu-AMC fluorescence, 60 min. inhibition, % at 10.7 µM. 0.15% of 340,000 active. AID 652197;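 active means mean replicate inhibition of at least 30%, or all replicates individually reaching that 30% level; inactive means mean below 30% and not every replicate reaching it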;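 further: 0% = neutral control wells and 100% = L-leucinethiol positive control wells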
# Target sequence (Q9NZ08 whole entry, looked up): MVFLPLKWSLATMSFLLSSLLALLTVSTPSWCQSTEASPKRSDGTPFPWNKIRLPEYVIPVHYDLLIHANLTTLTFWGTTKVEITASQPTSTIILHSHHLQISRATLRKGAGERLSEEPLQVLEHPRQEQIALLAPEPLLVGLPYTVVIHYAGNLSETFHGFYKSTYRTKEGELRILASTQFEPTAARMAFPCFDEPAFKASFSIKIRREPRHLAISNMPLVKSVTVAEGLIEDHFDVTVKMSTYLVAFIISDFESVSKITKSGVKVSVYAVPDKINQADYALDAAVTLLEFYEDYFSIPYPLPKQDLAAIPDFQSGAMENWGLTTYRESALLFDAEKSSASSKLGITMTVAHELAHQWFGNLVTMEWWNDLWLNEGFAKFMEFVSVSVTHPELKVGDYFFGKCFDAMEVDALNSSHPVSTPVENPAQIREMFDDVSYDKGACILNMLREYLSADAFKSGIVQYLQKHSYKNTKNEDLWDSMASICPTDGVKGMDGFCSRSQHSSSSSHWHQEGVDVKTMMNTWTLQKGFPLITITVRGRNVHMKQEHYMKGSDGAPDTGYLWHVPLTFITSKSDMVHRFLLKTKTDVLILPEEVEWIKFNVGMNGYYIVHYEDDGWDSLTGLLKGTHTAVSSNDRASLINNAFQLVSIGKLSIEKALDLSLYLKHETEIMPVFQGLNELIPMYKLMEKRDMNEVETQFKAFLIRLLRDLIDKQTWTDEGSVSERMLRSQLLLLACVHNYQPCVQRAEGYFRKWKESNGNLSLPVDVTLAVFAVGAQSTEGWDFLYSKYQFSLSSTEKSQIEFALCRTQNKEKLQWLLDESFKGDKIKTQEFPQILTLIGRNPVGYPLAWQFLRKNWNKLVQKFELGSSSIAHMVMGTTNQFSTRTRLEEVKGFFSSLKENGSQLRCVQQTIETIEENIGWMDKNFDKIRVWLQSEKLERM
# GSIS activator – primary screen for activators of insulin secretion dependent on glucose, INS-1E cells, GLuc reporter luminescence; INS-1E GLuc reporter insulin secretion, 2-3 h; activation, % at 16.6 µM; 0.61% of 370,000 active; AID 743287;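 active means lowest replicate activation of at least 40%, so every replicate reaches that level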;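 further: 0% = median of neutral control wells and 100% = median of IBMX positive control wells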
# The depositor's hits bear a star; ? = inconclusive; . = not tested or not shown. Sampled rows, rich in hits. Any-hit rate of the full collection: about 3.2%.
SMILES,CaV13 ICDI inh,DENV2 CPE rescue,PGC1a acetyl inh,rRNA inh HTS,ERAP1 HTS inh,GSIS activator
Cc1noc(C)c1NC(=O)Nc1ccc2c(c1)C(=O)N([C@@H](C)CO)C[C@@H](C)[C@@H](CN(C)S(=O)(=O)c1ccccc1)OCCCC[C@@H](C)O2,.,-3,9,-3,2,-12
O=C(NCc1ccccc1)c1ccc(Br)o1,-9,-5,.,9,4,.
Nc1ccccc1C(O)(Cc1ccccc1)c1ccccc1 (stereo not given),-3,36*,-36,-16,2,-10
CCC(=O)N1CCC2(CC1)CN(S(C)(=O)=O)[C@H](CO)c1c2c2ccc(OC)cc2n1C,.,-1,10,-3,1,18
Cc1ccc(-c2cc(C(=O)O)c3ccccc3n2)s1,-3,3,8,-4,-6,6
O=C(C(=O)c1cccnc1)c1cccnc1,-4,15,2,14,2,3
O=C(CNC(=O)c1ccccc1)OCC(=O)c1ccccc1Cl,.,28*,-3,1,-2,24
COc1cccc(COC(=O)CSCC(=O)Nc2ccc(C)cc2)c1OC,-16,72*,-6,.,0,.
CC1(C(=O)NS(=O)(=O)c2ccc(Cl)s2)CCN1C(=O)C1(c2ccc(Cl)cc2)CCC1 (stereo not given),-6,1,17,-34,2,59*
Cc1cc(C)n(CC(=O)N/N=C/c2c[nH]c3ccccc23)n1,5,1,.,8,2,-8
O=C(N/N=C/c1ccc2c(c1)OCO2)c1ccc(Br)o1,-4,.,.,.,.,-9
O=C(c1cccc(F)c1)N1CC[C@@H]2[C@@H](CO)Nc3ccc(C#Cc4ccccc4)cc3[C@@H]21,.,-5,.,-3,-3,-3
CC(=O)c1sc(NC(=O)c2cc(=O)c3ccccc3o2)nc1C,-4,5,.,-13,1,-2
COc1ccc(CN2[C@H](CO)[C@H]3c4ccccc4N(C(=O)Nc4ccc(F)cc4)C[C@H]32)cc1,.,22*,0,-4,0,-6
Cc1ccc(S(=O)(=O)Nc2cccc(-c3ccc(N4CCCCCC4)nn3)c2)cc1,-7,-4,-7,-23*,-1,-8
COC(=O)C[C@@H]1CC[C@@H](NS(=O)(=O)c2ccccc2F)[C@H](CO)O1,.,4,7,0,3,9
CN1CCCC1CCNc1ccc2oc3ccccc3c(=O)c2c1 (stereo not given),-15,3,.,-6,-2,.
COc1ccc(CNC(=O)CCn2c(=O)oc3ccccc32)c(OC)c1,-16,-2,-1,8,.,58*
C[C@H]1CN([C@@H](C)CO)C(=O)c2cc(NC(=O)CCN3CCOCC3)ccc2O[C@H]1CN(C)Cc1ccc(Oc2ccccc2)cc1,.,16,3,3,-3,-2
CN1CCN(C(=O)C[C@@H]2CC[C@H]3[C@@H](COC[C@@H](O)CN3C(=O)Nc3ccc(Cl)cc3)O2)CC1,.,-12,2,-24,-1,-11
O=C(Nc1cccc2ccccc12)N1CCN(c2ccccc2)CC1,-8,.,16,.,.,.
O=c1c2cc(F)ccc2sn1-c1ccccc1,-5,?,7,-24,24,-3
COc1ccc(C(=O)Nc2nc(-c3cccs3)cs2)cc1,-7,.,8,.,.,.
Cc1ccc(-c2c[n+](Cc3ccc(Cl)cc3)c3n2CCC3)cc1,-20,-5,.,.,2,.
CCCn1nc(C(=O)NC2CCCC2)c2ccccc2c1=O,-3,0,-7,-1,2,58*
SMILES,CaV13 ICDI inh,DENV2 CPE rescue,PGC1a acetyl inh,rRNA inh HTS,ERAP1 HTS inh,GSIS activator
CCCN(C)C[C@@H]1Oc2cc(C#CC3CCCCC3)ccc2S(=O)(=O)N([C@@H](C)CO)C[C@H]1C,.,.,-19,-4,.,12
CC(C)[C@@H](C)NC(=O)N(C)C[C@H]1OCc2ccccc2-c2c(n(C)c3ccccc23)C(=O)N([C@@H](C)CO)C[C@@H]1C,.,-6,-8,-1,1,-8
O=C(CCN1C(=O)S/C(=C\C=C\c2ccccc2)C1=O)Nc1ccc(O)cc1,-2,-9,.,-25*,1,3
CCC(=O)N(C)C[C@@H]1Oc2cc(C#CC3CCCCC3)ccc2S(=O)(=O)N([C@@H](C)CO)C[C@H]1C,.,.,1,-11,1,-13
CC1=C(C)/C(=N\OS(=O)(=O)c2ccc(C)cc2)C=CC1=O,-14,.,.,.,.,225*
Nc1ccccc1C#Cc1ccccc1,-9,110*,.,4,-4,-2
CC(NC(=O)c1ccc(CS(=O)(=O)c2ccc(Cl)cc2)o1)c1ccc2c(c1)OCCO2 (stereo not given),-7,5,-6,-17*,3,1
O=S(=O)(NCCc1ccccc1)c1cccc2cccnc12,-3,2,6,-25*,-1,4
COc1cccc(C(C)NC(=S)NCc2ccc(Cl)cc2)c1 (stereo not given),-6,.,.,-24*,-1,-13
CCc1cccc(NC(=O)CC2Oc3ccccc3NC2=O)c1 (stereo not given),-6,-1,.,2,-3,17
C[C@@H]1CN([C@H](C)CO)C(=O)Cc2cc(NC(=O)Nc3ccccc3)ccc2O[C@H]1CN(C)S(=O)(=O)c1cn(C)cn1,.,62*,-3,2,2,24
O=S(=O)(/N=C(/c1ccc(F)cc1)N1CCCCC1)c1ccc(Cl)cc1,-4,6,.,-22*,-3,-1
CC(C)NC(=O)N1[C@@H](CO)[C@@H](c2ccccc2)C12CN(Cc1ccccc1)C2,.,28*,-9,-1,-1,17
CCC1=C(OC(=O)N(CC)CC)N2C(=O)OC(=NCCc3c[nH]c4ccccc34)[C@]2(C)[C@H]2C1=CC[C@H]1C(=O)N(CC(=O)OC)C(=O)[C@H]12,-5,.,.,.,.,-19
C[C@H](CO)N1C[C@H](C)[C@H](CN(C)Cc2cccnc2)Oc2cc(C3=CCCC3)ccc2S1(=O)=O,.,28*,-24,-2,1,0
C[C@H](CO)N1C[C@H](C)[C@@H](CN(C)S(=O)(=O)c2ccccc2)OCCCC[C@H](C)Oc2ccc(NC(=O)Nc3ccc4c(c3)OCO4)cc2C1=O,.,29*,-16,-3,0,-8
CCOC(=O)C1CCN(c2nc(N)c3c(N)nc(SCC(=O)O)cc3c2C#N)CC1,-7,7,16,12,31*,-33
CC(C)NC(=O)Nc1cccc2c1O[C@@H](CN(C)C(=O)Nc1ccc(F)cc1)[C@@H](C)CN([C@H](C)CO)C2=O,.,22*,0,0,-2,-2
